Assay outcomes deposited in PubChem BioAssay by Broad Institute.
Shown is part of a subset that was picked to be rich in hits.
NOMO-1 viab: STK33 inhibitor candidate reducing NOMO-1 cell viability; inhibition, % (no concentration beside the values); NOMO-1 AML viability, CellTiter-Glo luminescence, 72 h; 7.5% of 37,000 active; in the data active means inhibition above about 80%
PD-1 reverse act: reversal of PD-1 mediated T-cell inhibition | primary human CD4 T cells, PD-L1 beads, CellTiter-Glo 96 h | activation, % (concentration not given with the values) | 29,000 tested, under 10 active | AID 2316; call rule not given here;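 further: 0% = median vehicle wells and 100% = positive control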
STK33 kin inh: human STK33 kinase inhibition; Q9BYT3; 0.44% of 27,000 active; ADP-Glo luminescence, MBP substrate; inhibition, % at 12.5 µM; in the data active means inhibition above about 20%
Target sequence (Q9BYT3 whole entry, looked up): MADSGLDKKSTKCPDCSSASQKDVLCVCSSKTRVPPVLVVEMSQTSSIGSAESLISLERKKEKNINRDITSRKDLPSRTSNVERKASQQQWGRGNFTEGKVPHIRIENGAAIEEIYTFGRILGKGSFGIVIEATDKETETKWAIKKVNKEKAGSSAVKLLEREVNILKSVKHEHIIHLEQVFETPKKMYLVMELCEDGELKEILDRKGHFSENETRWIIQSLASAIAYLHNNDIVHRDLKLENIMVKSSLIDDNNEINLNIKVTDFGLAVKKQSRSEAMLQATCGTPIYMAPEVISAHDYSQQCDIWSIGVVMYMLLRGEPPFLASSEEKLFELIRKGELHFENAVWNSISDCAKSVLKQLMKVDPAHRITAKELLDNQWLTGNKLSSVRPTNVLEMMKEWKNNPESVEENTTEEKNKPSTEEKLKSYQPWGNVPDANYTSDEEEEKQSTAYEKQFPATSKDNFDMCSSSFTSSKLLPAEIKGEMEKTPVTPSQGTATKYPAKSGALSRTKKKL
An asterisk follows results filed as active; / = no result given; ! = not confirmed by another sample.

SMILES | NOMO-1 viab | PD-1 reverse act | STK33 kin inh
CC(=O)c1ccc(NC(=O)COc2ccccc2C(=O)Nc2sc3c(c2C#N)CCCC3)cc1 | -9 | 1 | -12
COc1ccc(S(=O)(=O)Nc2ccc3c(c2)CC(=O)N([C@H](C)CO)C[C@H](C)[C@H](CN(C)Cc2ccc(Oc4ccccc4)cc2)O3)cc1 | 106* | / | /
COc1cc(O)cc(OC)c1OC | 107* | / | 1
C[C@@H]1CN([C@H](C)CO)C(=O)c2cccc(NC(=O)C3CCCCC3)c2O[C@@H]1CN(C)Cc1ccc(Cl)c(Cl)c1 | 53 | -4 | /
CC(=O)CSc1nnc(-c2cccnc2)o1 | 11 | / | 7
COc1ccc(NC(=O)CN(C2CCCCC2)S(=O)(=O)c2ccc(Cl)cc2)cc1 | 45 | -1 | -5
Cc1ccc(C(=O)OC(c2ccccc2)c2nccc3ccccc23)cc1 (stereo not given) | 38 | 0 | /
C[C@@H]1CC(=O)C2=C(C1)C[C@@H](O)[C@@]1(O)C2C(=O)c2cccc(O)c2[C@@H]1O (stereo not given in full) | 4 | 1 | -9
C[C@H](CO)N1C[C@H](C)[C@H](CN(C)Cc2ccc(C(=O)Nc3ccccc3N)cc2)Oc2ccc(NC(=O)Cc3cn(C)c4ccccc34)cc2CC1=O | 127* | -5 | /
COc1ccc(CC(=O)NC2CCCCC2)cc1OC | 16 | 0 | /
[N-]=[N+]=NCc1ccccc1C[C@]1(C(=O)N2CCCCC2)N=C(c2ccc(OCCCO)cc2)O[C@H]1c1ccccc1 | / | / | 0
CC(=O)c1ccc(NC(=O)CSc2nc(N)cc(=O)[nH]2)cc1 | -9 | -2 | 0
COc1ccc(CN(C)C[C@H]2Oc3ccc(NC(=O)Nc4ccc(C(F)(F)F)cc4)cc3C(=O)N([C@@H](C)CO)C[C@H]2C)cc1 | 126* | -6 | /
COC(=O)C1=CO[C@@H](O[C@@H]2O[C@H](CO)[C@@H](O)[C@H](O)[C@H]2O)C2C1CC(O)C2C (stereo not given in full) | 1 | 3 | 0
Cc1ccc(OCC(=O)Nc2cccc(NC(=O)c3ccccc3)c2)cc1C | 10 | 2 | 2
C[C@H](CO)N1C[C@H](C)[C@H](CN(C)Cc2ccc(Cl)c(Cl)c2)Oc2ccc(NC(=O)Nc3ccc(C(F)(F)F)cc3)cc2CC1=O | 124* | 1 | 0
Cc1noc(C)c1NC(=O)N(C)C[C@@H]1Oc2ccc(NC(=O)NC(C)C)cc2C(=O)N([C@@H](C)CO)C[C@H]1C | -16 | / | /
COc1cc(-c2oc3cc(O)c(OC)c(O)c3c(=O)c2O[C@@H]2O[C@H](CO[C@@H]3O[C@H](CO)[C@@H](O)[C@H](O)[C@H]3O)[C@@H](O)[C@H](O)[C@H]2O[C@@H]2OCC(O)(CO)[C@H]2O)ccc1O (stereo not given in full) | 25 | 3 | -2
COc1ccc(CN(C)C[C@H]2Oc3ccc(NC(=O)Nc4cccc5ccccc45)cc3C(=O)N([C@@H](C)CO)C[C@H]2C)cc1 | 40 | 0 | /
Cc1cc2nc(SCc3ccccc3C#N)[nH]c2cc1C | 13 | 0 | 0
C[C@H](CO)N1C[C@H](C)[C@H](CN(C)Cc2ccccc2)Oc2ccc(NC(=O)Nc3ccc(C(F)(F)F)cc3)cc2C1=O | 91* | -5 | 0
CNC[C@@H]1OCCCC[C@@H](C)Oc2ccc(NC(=O)Nc3cccc4ccccc34)cc2C(=O)N([C@H](C)CO)C[C@@H]1C | 4 | 1 | 4
C[C@H](CO)N1C[C@H](C)[C@H](CN(C)Cc2ccc(C(F)(F)F)cc2)Oc2c(NC(=O)c3ccc(-c4nccs4)cc3)cccc2C1=O | 98* | / | /
Cc1cc(C)c(S(=O)(=O)NCC(=O)Nc2cccc(Cl)c2Cl)c(C)c1 | 35 | -3 | -3
C[C@@H]1CN([C@@H](C)CO)C(=O)Cc2cc(NS(=O)(=O)c3ccc(F)cc3)ccc2O[C@@H]1CN(C)S(C)(=O)=O | 23 | 2 | -1
SMILES | NOMO-1 viab | PD-1 reverse act | STK33 kin inh
C[C@H]1CN([C@@H](C)CO)C(=O)Cc2cc(NC(=O)Cc3cn(C)c4ccccc34)ccc2O[C@H]1CN(C)Cc1ccc(C(F)(F)F)cc1 | 83* | / | 2
COc1cc(C(=O)Nc2cc(-c3nc4ncccc4o3)ccc2C)ccc1OCc1ccc(Cl)cc1 | 112* | -11 | -1
C[C@H](CO)N1C[C@H](C)[C@H](CN(C)Cc2ccccc2)Oc2ccc(NC(=O)Nc3ccccc3)cc2CC1=O | 63 | / | /
Cc1ccc(C)c(OC(=O)CS(=O)c2ccccc2[N+](=O)[O-])c1 (stereo not given) | 120* | -2 | -4
CC(=O)Nc1cc2ccccc2oc1=O | 41 | / | 1
COc1ccc(NC(=O)Nc2cccc3c2O[C@H](CN(C)Cc2ccc(Cl)c(Cl)c2)[C@@H](C)CN([C@@H](C)CO)C3=O)cc1 | 91* | / | /
COc1ccc(NC(=O)N(C)C[C@H]2Oc3c(NS(C)(=O)=O)cccc3C(=O)N([C@@H](C)CO)C[C@@H]2C)cc1 | 8 | 1 | /
C[C@@H]1CN([C@H](C)CO)C(=O)c2cccc(NC(=O)Nc3ccc(F)cc3)c2O[C@H]1CN(C)Cc1ccc(C(=O)O)cc1 | -1 | 2 | /
CCN1CCN(C(=O)CN(c2cccc([N+](=O)[O-])c2)S(C)(=O)=O)CC1 | -37 | / | -7
CC1(C)CC[C@@]2(C(=O)O[C@@H]3O[C@H](CO)[C@@H](O)[C@H](O)[C@H]3O)C(C1)C1=CCC3[C@@]4(C)CC[C@@H](O[C@@H]5O[C@H](C(=O)O)[C@@H](O[C@@H]6OC[C@@H](O)[C@H](O)[C@H]6O)[C@H](O[C@@H]6OC[C@](O)(CO)[C@H]6O)[C@H]5O)C(C)(C)C4CC[C@@]3(C)[C@]1(C)C[C@H]2O (stereo not given in full) | 5 | -1 | -1
C[C@H]1CN([C@@H](C)CO)C(=O)Cc2cc(NC(=O)NC3CCCCC3)ccc2O[C@H]1CN(C)Cc1ccc(C(F)(F)F)cc1 | 34 | / | 5
C[C@@H]1CN([C@H](C)CO)C(=O)Cc2cc(NC(=O)Cc3ccccc3)ccc2O[C@@H]1CN(C)Cc1ccc(Oc2ccccc2)cc1 | 116* | -5 | 6
CC/C(=C(\c1ccccc1)c1ccc(OCCN(C)C)cc1)c1ccccc1 | 96*! | 1 | 3
C[C@@H]1CN([C@@H](C)CO)C(=O)c2cc(NC(=O)NC3CCCCC3)ccc2O[C@H]1CN(C)Cc1ccncc1 | 26 | -1 | 2
Cc1cccc(OCC(=O)Nc2cccc(-c3nc4cc(C)cc(C)c4o3)c2)c1 | -18 | 0 | 3
C[C@@H]1CN([C@H](C)CO)C(=O)c2cc(NS(=O)(=O)c3ccc(F)cc3)ccc2O[C@H]1CN(C)Cc1ccc(-c2ccccc2)cc1 | 97* | 2 | 2
COc1ccc(CN(C)C[C@H]2Oc3ccc(NC(=O)NC4CCCCC4)cc3CC(=O)N([C@@H](C)CO)C[C@@H]2C)cc1 | 23 | -1 | 1
COc1ccc(CN(C)C[C@H]2Oc3ccc(NC(=O)Nc4ccccc4)cc3C(=O)N([C@H](C)CO)C[C@H]2C)cc1 | 37 | / | /
Cc1noc(C)c1NC(=O)N(C)C[C@@H]1Oc2ccc(NC(=O)CCN3CCOCC3)cc2C(=O)N([C@@H](C)CO)C[C@@H]1C | 14 | 1 | /
C[C@H](CO)N1C[C@H](C)[C@H](CN(C)S(=O)(=O)c2cccs2)Oc2ccc(NC(=O)Nc3cccc4ccccc34)cc2C1=O | -21 | -1 | 0
C=C1CCC2[C@](C)(CO)[C@H](O)CC[C@@]2(C)[C@@H]1C/C=C1/C(=O)OC[C@H]1O (stereo not given in full) | 98* | -48 | 0
